Several values for one entry are separate records, joined by “and”; a condition that tells them apart may be missing. Identical values can stand only once. The source holds several records for some structures; these can differ, active in one and inactive in another. Activity calls are given as the source filed them. Unless noted, the call rests on the fitted dose curve; in most records, active means well fitted curve in the direction sought with a large enough effect in the repeat runs; inconclusive means weak or mixed curves; inactive means no such curve, though single readings can be large; an effect the other way counts as inactive or inconclusive.

Among the data in PubChem BioAssay (Tox21) are Potency and outcome values, retold here.

The nature of assay [1]: qHTS assay to identify small molecule antagonists of the glucocorticoid receptor (GR) signaling pathway - cell viability counter screen (AID 720693). Further: nearly all actives have a fitted effect of over 55% in size. Further: potency means the concentration at half of the fitted maximal effect.
A short description of assay [2]: qHTS assay for identifying genotoxic compounds that show differential cytotoxicity against isogenic chicken DT40 cell lines with known DNA damage response pathways - wild type cell line (AID 743012). Further: nearly all actives have a fitted effect of over 60% in size. Further: potency means the concentration at half of the fitted maximal effect. The procedure, abridged:
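First, wild type DT40 cells were plated at 300 per well and equilibrated about 0.5 h at 37 C/5% CO2. Next, compounds in DMSO were added and exposure lasted 40 h. Finally, CellTiter-Glo was added for 30 min at room temperature and luminescence recorded.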
In general terms: In qHTS, concentration-response curves come from the screen itself.

Assay [3] in a line: qHTS assay for identifying genotoxic compounds that show differential cytotoxicity against isogenic chicken DT40 cell lines with known DNA damage response pathways - Rev3 mutant cell line (AID 743014). Further: nearly all actives have a fitted effect of over 55% in size. Further: potency means the concentration at half of the fitted maximal effect.
Assay [4] is described as follows: qHTS assay for identifying genotoxic compounds that show differential cytotoxicity against isogenic chicken DT40 cell lines with known DNA damage response pathways - Rad54/Ku70 mutant cell line (AID 743015). Further: nearly all actives have a fitted effect of over 60% in size. Further: potency means the concentration at half of the fitted maximal effect.
The nature of assay [5]: qHTS assay to identify small molecule antagonists of the androgen receptor (AR) signaling pathway - cell viability counter screen (AID 743033; further: nearly all actives have a fitted effect of over 45% in size; further: potency means the concentration at half of the fitted maximal effect).
Assay [6] is described as follows: qHTS assay to identify small molecule antagonists of the androgen receptor (AR) signaling pathway using the MDA cell line - cell viability counter screen (AID 743041; further: nearly all actives have a fitted effect of over 45% in size; further: potency means the concentration at half of the fitted maximal effect). Summed up:
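MDA-kb2 AR-luc cells (MMTV-luciferase, AR/GR responsive) treated with compounds plus R1881 agonist for 16 h at 37C. CellTiter-Fluor added at 15.5 h; fluorescence read after 30 min in the same wells.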

Assay [7] in a line: qHTS assay to identify small molecule antagonists of the thyroid receptor (TR) signaling pathway - cell viability counter screen (AID 743064). Further: nearly all actives have a fitted effect of over 50% in size. Further: potency means the concentration at half of the fitted maximal effect. Summed up: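 CellTiter-Fluor readout, 30 min at 37 °C/5% CO2, following 23.5 h incubation of GH3.TRE-Luc cells with test compound and 1 nM T3 (final).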
Assay [8] in a line: qHTS assay to identify small molecule antagonists of the thyroid receptor (TR) signaling pathway (AID 743065). Further: nearly all actives have a fitted effect of over 55% in size. Further: potency means the concentration at half of the fitted maximal effect. Summed up: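 GH3.TRE-Luc rat pituitary cells (two TREs driving luciferase) were dosed with compound, then stimulated with 1 nM T3 (final) for 23.5 h at 37 C. ONE-Glo luminescence was the read-out, with CellTiter-Fluor fluorescence as the cytotoxicity counter-screen.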

Assay [9] in a line: qHTS assay to identify small molecule antagonists of the estrogen receptor alpha (ER-alpha) signaling pathway - cell viability counter screen (AID 743074; calls by dose curve;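 further: HEK293 cells carrying ER-alpha-UAS-bla reporter stimulated with 17beta-estradiol; nearly all actives have a fitted effect of over 45% in size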; further: potency means the concentration at half of the fitted maximal effect).
The nature of assay [10]: qHTS assay to identify small molecule antagonists of the estrogen receptor alpha (ER-alpha) signaling pathway using the BG1 cell line - cell viability counter screen (AID 743081).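 Further: compound given together with 17beta-estradiol as the ER stimulus; nearly all actives have a fitted effect of over 45% in size.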 Further: potency means the concentration at half of the fitted maximal effect.
Assay [11] deals with thyroid hormone receptor (rat, GH3 cells). The experiment in a line: qHTS assay to identify small molecule agonists of the thyroid receptor (TR) signaling pathway (AID 743066; calls by dose curve).
Assay [12] has as its target Estrogen receptor (Homo sapiens) (UniProt P03372). Briefly: qHTS assay to identify small molecule antagonists of the estrogen receptor alpha (ER-alpha) signaling pathway (AID 743069; active means well fitted curve in the direction sought with a large enough effect in the signal ratio in the repeat runs, not every such curve was filed as active; inconclusive means weak or mixed curves, or effect the other way; inactive means no such curve, though single readings can be large or run the other way; the % refers to the signal ratio; further: potency means the concentration at half of the fitted maximal effect). The procedure, abridged:
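HEK293 ER-alpha-UAS-bla GripTite cells, held overnight in 2% charcoal-stripped FBS, 5,000 cells/well, preincubated 4 h, then compound plus 17beta-estradiol for 18 h at 37C. Beta-lactamase read by LiveBLAzer B/G FRET substrate, 2 h at room temperature.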

Assay [13] shares this target. Briefly: qHTS assay to identify small molecule agonists of the estrogen receptor alpha (ER-alpha) signaling pathway (AID 743075; calls by dose curve; further: potency means the concentration at half of the fitted maximal effect).
For assay [14] the target is unchanged. Briefly: qHTS assay to identify small molecule agonists of the estrogen receptor alpha (ER-alpha) signaling pathway using the BG1 cell line (AID 743079). Further: nearly all actives have a fitted effect of over 20% in size. Further: potency means the concentration at half of the fitted maximal effect.
A short description of assay [15]: qHTS assay to identify small molecule antagonists of the estrogen receptor alpha (ER-alpha) signaling pathway using the BG1 cell line (AID 743080; calls by dose curve;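 further: BG1 cells stimulated with 17beta-estradiol alongside compound; nearly all actives have a fitted effect of over 25% in size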; further: potency means the concentration at half of the fitted maximal effect). Summed up:
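BG1-Luc-4E2 cells (endogenous full-length ER-alpha, stable 4×ERE-luciferase) were starved 5 days in phenol-red-free medium with 10% charcoal-stripped FBS, plated 24 h, then given compound plus 17beta-estradiol for 21.5 h at 37 C; ONE-Glo luminescence read after 30 min.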

A further assay addresses Aromatase (Homo sapiens) (UniProt P11511). The experiment in a line: qHTS assay to identify aromatase inhibitors (AID 743083). Further: nearly all actives have a fitted effect of over 55% in size. Further: potency means the concentration at half of the fitted maximal effect.

Sequence of Estrogen receptor (Homo sapiens) (P03372 whole entry, looked up): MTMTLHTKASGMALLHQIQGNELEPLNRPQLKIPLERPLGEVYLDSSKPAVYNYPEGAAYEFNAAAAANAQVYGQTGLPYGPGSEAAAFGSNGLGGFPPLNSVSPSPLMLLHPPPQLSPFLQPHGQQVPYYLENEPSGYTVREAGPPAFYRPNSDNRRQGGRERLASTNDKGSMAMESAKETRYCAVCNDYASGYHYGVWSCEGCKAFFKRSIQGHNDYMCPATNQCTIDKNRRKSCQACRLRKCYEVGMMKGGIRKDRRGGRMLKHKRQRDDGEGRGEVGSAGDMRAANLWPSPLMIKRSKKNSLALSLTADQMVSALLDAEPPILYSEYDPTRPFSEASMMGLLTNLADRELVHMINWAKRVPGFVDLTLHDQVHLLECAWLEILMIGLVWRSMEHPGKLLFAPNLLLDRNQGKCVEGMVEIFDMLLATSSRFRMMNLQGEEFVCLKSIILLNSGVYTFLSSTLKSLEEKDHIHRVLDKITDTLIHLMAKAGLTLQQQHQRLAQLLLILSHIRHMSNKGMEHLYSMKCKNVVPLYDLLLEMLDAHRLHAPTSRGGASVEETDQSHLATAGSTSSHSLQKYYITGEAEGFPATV
Sequence of Aromatase (Homo sapiens) (P11511 whole entry, looked up): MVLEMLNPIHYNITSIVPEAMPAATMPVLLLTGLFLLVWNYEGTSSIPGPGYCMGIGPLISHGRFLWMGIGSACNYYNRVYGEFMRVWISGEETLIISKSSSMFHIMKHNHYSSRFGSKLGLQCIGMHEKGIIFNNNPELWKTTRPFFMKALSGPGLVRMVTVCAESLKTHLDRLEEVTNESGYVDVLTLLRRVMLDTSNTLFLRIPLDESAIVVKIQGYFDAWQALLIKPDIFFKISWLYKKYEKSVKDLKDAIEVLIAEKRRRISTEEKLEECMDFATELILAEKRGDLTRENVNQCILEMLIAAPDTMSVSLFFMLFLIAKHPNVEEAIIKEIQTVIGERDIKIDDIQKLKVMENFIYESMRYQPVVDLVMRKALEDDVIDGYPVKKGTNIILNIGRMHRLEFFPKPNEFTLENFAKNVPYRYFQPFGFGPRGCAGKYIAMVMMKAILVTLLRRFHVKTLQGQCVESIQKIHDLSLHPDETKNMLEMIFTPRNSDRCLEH

Take `CN1CCC[C@@H]1CCO[C@](C)(c1ccccc1)c1ccc(Cl)cc1`: the Potency result in assay [1], in assay [5], in [6], in assay [9] and in assay [10] was “inactive” throughout. Further, the Potency in [2] was 9.44 µM (active); in assay [3], 10.6 µM (active); in [4] it was 21.1 µM (active); in assay [7], 23.7 µM (active); in assay [8] it was 26.6 µM (active).

Consider `CC1(C)CC(O)CC(C)(C)N1`, for which the Potency result in [1], in assay [2], in assay [3], in assay [4], in [5] and in assay [6] was “inactive” each time. Moreover, the Potency entry in assay [8], in assay [12], in [9], in [13], in assay [14] and in assay [15] was “inactive” in each case. Also, the Potency entry (in assay [10]; with Aromatase (Homo sapiens)) was “inactive” in each case. In [11], the molecule was classed as inactive.

With `CC/C=C\CCCCCO`, the Potency result in assay [1], in assay [2], in assay [3], in assay [4], in assay [5] and in assay [6] was “inactive” each time. Besides, the Potency entry in [8], in assay [9] and in assay [10] was “inactive” each time. Further, in assay [11], the molecule was called inactive.

With `c1cnccn1`, the Potency result in [1], in assay [2], in assay [3], in [4], in assay [5] and in [6] was “inactive” in each case. Further, the Potency result in assay [7], in assay [12], in assay [9], in [13], in [14] and in assay [15] was “inactive” throughout. The Potency entry (in assay [10]; with Aromatase (Homo sapiens)) was “inactive” throughout. The result in [11] was inactive.

For `CCOC(=O)c1ccc(C2CCC(NC[C@H](O)COc3ccc(O)c(NS(C)(=O)=O)c3)CC2)cc1` (stereo not given in full), the Potency result in [1], in [6] and in assay [10] was “inactive” in each case. For the same molecule, the Potency was 0.356 µM (active) in [2]; 0.1 µM (active) in [3]; 0.113 µM (active) in assay [4]; 45.2 µM (active) in assay [5]; 39.9 µM (active) in [7].

Take `C#CC1(O)CC[C@H]2[C@@H]3CCC4=CCCC[C@@H]4[C@H]3CC[C@@]21C` (stereo not given in full): the Potency entry in assay [1], in assay [5], in assay [6], in assay [12], in [9] and in [15] was “inactive” each time. The Potency result in [10] is “inactive”. The Potency in [2] is 11.4 µM (active) and 13.7 µM (active); in [3], 11.4 µM (active) and 7.7 µM (active); in assay [4], 11.4 µM (active) and 15.4 µM (active); in assay [7], 30.6 µM (active); in assay [8], 30.6 µM (active); in [13] it was 57.4 nM [inconclusive] (active) and 77.6 nM [inconclusive] (active). The Potency is 40.3 nM (active) and 21.7 nM (active) in assay [14]; “inactive and 61.1 µM (active)” with Aromatase (Homo sapiens).

`CCCCOC(=O)CC`: the Potency entry in [1], in [2], in assay [3], in [4], in assay [5] and in assay [6] was “inactive” in each case. Also, the Potency result (in assay [7]; in assay [9]; in [10]; with Aromatase (Homo sapiens)) was “inactive” throughout. For the same molecule, in assay [11], the molecule was called inactive.

With `CCCCCCCC`, the Potency entry in [1], in assay [2], in assay [3], in assay [4], in assay [5] and in assay [6] was “inactive” in each case. For the same molecule, the Potency entry (in [7]; in assay [12]; in [9]; in assay [15]; in assay [10]; with Aromatase (Homo sapiens)) was “inactive” throughout. Also, the outcome in assay [11] was inactive.

For `CC(C(=O)O)c1ccc2c(c1)[nH]c1ccc(Cl)cc12` (stereo not given), the Potency result in assay [1], in assay [2], in [3], in assay [4], in assay [5] and in [6] was “inactive” each time. The Potency result in [7], in assay [12], in assay [9], in [13], in assay [14] and in assay [15] was “inactive” in each case. Further, the Potency result (in [10]; in the assay with Aromatase (Homo sapiens)) was “inactive” each time. Besides, the outcome in assay [11] was inactive.

With `O=C(c1ccc(O)c(O)c1)c1ccc(O)cc1O`, the Potency entry in assay [1], in assay [5], in assay [6], in assay [9] and in [15] was “inactive” in each case. For the same molecule, the Potency in assay [2] was 43.2 µM (active); in [3], 21.6 µM (active); in [4], 8.62 µM (active); in assay [12] it was 34.6 µM [inconclusive] (active); in assay [13], 3.46 µM [inconclusive] (active); in [14], 3.85 µM (active). In addition, the outcome in assay [11] was inactive.

On to `CCC(C)n1ncn(-c2ccc(N3CCN(c4ccc(OC[C@H]5CO[C@](Cn6cncn6)(c6ccc(Cl)cc6Cl)O5)cc4)CC3)cc2)c1=O` (stereo not given in full), for which the Potency entry in assay [1], in [5], in [6], in [9], in [13] and in assay [10] was “inactive” throughout. In addition, the Potency entry in the assay with Aromatase (Homo sapiens) is “inactive”. The Potency in assay [2] is 0.596 µM (active); in assay [3] it was 0.422 µM (active); in assay [4], 0.596 µM (active); in [15] it was 13.3 µM (active).

In the case of `CCCCCCCCCCCCOCCOCCOCCOCCOCCOCCOCCOCCOCCO`, the Potency in assay [1] is 23.9 µM (active); in assay [2] it was 2.98 µM (active); in [3], 5.96 µM (active); in assay [4], 5.96 µM (active); in assay [6], 8.41 µM (active); in assay [7] it was 9.44 µM (active). Besides, the Potency is 8.41 µM (active) in assay [8]; 10.7 µM (active) in assay [9]; 5.96 µM (active) in assay [15]; 23.7 µM (active) in assay [10]; 10.6 µM (active) with Aromatase (Homo sapiens). Besides, the Potency result in assay [5] and in assay [13] was “inactive” throughout.

Turning to `CN1CCCCC1CCN1c2ccccc2Sc2ccc(S(C)=O)cc21` (stereo not given), the Potency entry in assay [1], in [5], in assay [6], in assay [12], in assay [9] and in assay [13] was “inactive” throughout. Moreover, the Potency entry (in assay [14]; in assay [15]; in assay [10]; in the assay with Aromatase (Homo sapiens)) was “inactive” each time. In addition, the Potency in assay [2] is 29.8 µM (active); in assay [3], 29.8 µM (active); in assay [4], 29.8 µM (active); in assay [7] it was “inactive and 13.3 µM (active)”. Further, the molecule was classed as inactive in assay [11].

Turning to `[Cu+]`, the Potency result in [1], in [5], in assay [6], in [7], in assay [12] and in [9] was “inactive” throughout. For the same molecule, the Potency result in [13] and in [10] was “inactive” in each case. Besides, the values for the Potency in assay [2], in [3] and in [4] were 54.5 µM (active), 54.5 µM (active) and 30.6 µM (active), respectively. Further, the result in assay [11] was inactive.

`NC[C@H]1O[C@H](O[C@H]2[C@H](O[C@@H]3O[C@H](CO)[C@@H](O)[C@H]3O)C(O)[C@H](N)C[C@@H]2N)[C@H](N)[C@@H](O)[C@@H]1O` (stereo not given in full): the Potency entry in assay [1], in assay [2], in assay [3], in [4], in assay [5] and in [6] was “inactive” throughout. The Potency result (in assay [7]; in [9]; in assay [10]; with Aromatase (Homo sapiens)) was “inactive” in each case. Moreover, in assay [11], the result was inactive.

As to `CCCCNS(=O)(=O)c1ccc(C)cc1`, the Potency entry in [1], in assay [2], in assay [3], in [4], in [5] and in [6] was “inactive” in each case. Also, the Potency entry in assay [7], in [12], in assay [9], in assay [13], in assay [14] and in assay [15] was “inactive” in each case. Also, the Potency entry in assay [10] was “inactive”. The result in assay [11] was inactive.
